# Shown are actives, neighbours in structure and some others; about 1.1% of the full set was active somewhere.
# HUVEC tox IL1B: toxic to HUVEC cells under IL-1B stimulation; HUVEC cell count loss, Hoechst imaging, IL-1B stimulated; cell count reduction, % at 2 µM; actives 0.41% (n = 94,000);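 active means cell count reduction more than 3 SD above the screen-wide mean, cut at about 70% in these data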;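 further: normalized per plate to untreated control cells as the no-loss baseline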
# sEH act: increases human soluble epoxide hydrolase activity | P34913 | purified human sEH enzymatic activity, activator screen | activation, % at 2 µM | actives 0.04% (n = 91,000) | AID 717; in the data active means activation above about 37%
# Target sequence (P34913 whole entry, looked up): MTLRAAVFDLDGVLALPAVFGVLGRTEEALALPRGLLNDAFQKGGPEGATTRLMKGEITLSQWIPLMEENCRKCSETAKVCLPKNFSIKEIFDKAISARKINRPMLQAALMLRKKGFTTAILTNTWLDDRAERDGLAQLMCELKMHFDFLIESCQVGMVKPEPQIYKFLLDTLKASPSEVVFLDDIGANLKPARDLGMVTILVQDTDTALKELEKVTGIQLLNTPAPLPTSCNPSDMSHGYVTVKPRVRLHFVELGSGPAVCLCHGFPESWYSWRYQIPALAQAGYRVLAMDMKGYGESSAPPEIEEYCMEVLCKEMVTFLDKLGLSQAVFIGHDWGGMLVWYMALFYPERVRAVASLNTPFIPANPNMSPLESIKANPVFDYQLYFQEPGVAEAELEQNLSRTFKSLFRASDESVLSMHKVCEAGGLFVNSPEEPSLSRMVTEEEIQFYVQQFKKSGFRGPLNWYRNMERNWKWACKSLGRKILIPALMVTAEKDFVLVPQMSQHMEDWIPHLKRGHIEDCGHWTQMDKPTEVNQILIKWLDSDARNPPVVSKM
# sEH inhibitor: soluble epoxide hydrolase (human) inhibition. inhibition, % at 2 µM. recombinant human sEH enzymatic activity assay. P34913. actives 0.34% (n = 91,000). AID 707; in the data active means inhibition above about 80%
# NFkB transloc inh: blocks IL-1B driven NFkB nuclear translocation in HUVEC cells. HUVEC IL-1B NFkB p65 nuclear translocation imaging. inhibition, % at 2 µM. actives 0.43% (n = 94,000). AID 796;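 active means inhibition above about 30% together with a positive call from visual inspection of the well image, limit read from the data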;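 further: nuclear over cytoplasmic p65 intensity ratio measured by imaging; 0% = IL-1B stimulated DMSO wells and 100% = unstimulated DMSO wells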
# NFkB transloc pot: enhances IL-1B driven NFkB nuclear translocation. HUVEC IL-1B NFkB p65 nuclear translocation imaging. activation, % at 2 µM. actives 0.3% (n = 94,000). AID 819;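 active means activation above 40%, about the mean plus 3 SD, also judged a hit on visual image review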;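 further: percent activation is computed from the nuclear over cytoplasmic p65 intensity ratio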
# * marks the source's active call; other numbers are inactive results; x = not tested or not shown.
SMILES,HUVEC tox IL1B,sEH act,sEH inhibitor,NFkB transloc inh,NFkB transloc pot
CCc1ccc(N(C(=O)c2snc(C(N)=O)c2N)C(C(=O)NCCC(C)C)c2c[nH]c3ccccc23)cc1 (centres undefined),-3,4,-2,-4,5
O=C(NC1CCCCC1)c1ccc(CNc2ccccc2)o1,86*,-54,53,34*,-34
CCOc1ccc(NC(=O)NCCN2C(C)CCCC2C)cc1 (centres undefined),-12,3,-2,-1,1
O=C(CCc1ccc(S(=O)(=O)N2CCOCC2)cc1)Nc1nc(COc2ccccc2)cs1,-5,-9,11,-1,1
Cc1ccc(S(=O)(=O)Cn2nnnc2C(c2ccccc2)N2CCN(c3ccccc3)CC2)cc1 (centres undefined),23,3,-2,57*,-57
CN(N)c1nc(-c2ccccc2)nnc1C(F)(F)F,86*,-4,2,1,-1
CCc1cccc(NC(=O)NC2CCCCC2)c1,0,-94,94*,-7,7
COCCn1nnnc1C(C(C)C)N1CCN(C(=O)c2ccco2)CC1 (centres undefined),88*,22,-24,29,-29
Cc1noc(/C=C/N(C)C)c1S(=O)(=O)N1CCCC(C(=O)NCCC2=CCCCC2)C1 (centres undefined),-35,-88,88*,-12,12
CC(C)CC(=O)O/N=C1\C(=O)N(Cc2ccc(Cl)cc2)c2ccc([N+](=O)[O-])cc21,92*,-11,9,-47,47*
Cc1ccc(SCc2ccc(C(=O)NCc3ccncc3)cc2)cc1,7,-51,52,6,-6
CNc1nc(SCc2ccc(C)cc2)nc2c1CCCC2,-10,8,-5,42*,-42
Cc1ccc(-c2nn3c(C)nnc3s2)cc1NC(=O)C(C)C,5,-4,3,-42,42*
O=S(=O)(c1ccc(Cl)cc1)N1c2ccccc2Oc2nc3ccccc3nc21,86*,2,1,97*,-97
CC(=O)Nc1ccc(C(=O)CSc2nnc(Cn3nnc4ccccc43)n2C)cc1,-68,0,0,78*,-78
CCOC(=O)CC1C(=O)NCCN1S(=O)(=O)c1ccccc1Cl (centres undefined),28,1,0,8,-8
O=C(Oc1ccccc1)c1cccc(COC(=O)c2cnccn2)c1,87*,-1,4,-30,30
CC1(C)Cc2ccccc2C(NNC(=O)c2ccncc2)=N1,19,14,-11,4,-4
COc1cc(SC)ccc1C(=O)Nc1ccccc1,-3,-9,6,-7,7
Cc1csc(-c2cnn(-c3ccccc3)c2NC(=O)c2cccc(C(F)(F)F)c2)n1,3,-6,6,2,-2
Cn1c(SCC(=O)c2ccccc2)nnc1-c1cccc(N)c1,6,-6,6,0,0
COC(=O)c1cc(OC)c(OC)cc1NC(=S)N1CCN(C)CC1,73*,14,-12,-1,1
O=C(C1CCC(=O)N1Cc1ccccc1Cl)N1CCN(c2ccc(F)cc2)CC1 (centres undefined),78*,17,-20,-5,5
Cc1ccc(S(=O)(=O)Cn2nnnc2C(C(C)C)N2CCN(C(=O)c3ccco3)CC2)cc1 (centres undefined),-11,-8,8,-44,44*
O=C(Nc1cccc(Br)c1)c1ccc(Cl)c(S(=O)(=O)N2CCOCC2)c1,12,-95,95*,13,-13
SMILES,HUVEC tox IL1B,sEH act,sEH inhibitor,NFkB transloc inh,NFkB transloc pot
Cc1[nH]nc2c1C1(CCC(c3ccccc3)CC1)C(C#N)=C(N)O2 (centres undefined),86*,-5,8,-7,7
Cc1ccc(S(=O)(=O)Cn2nnnc2C(c2ccccc2)N2CCN(c3ncccn3)CC2)cc1 (centres undefined),-4,-2,5,-4,4
O=Cc1cc2ccccc2nc1SCc1ccc(Cl)cc1,56,-8,6,-5,5
COC(=O)c1ccc(-n2nnnc2SCC(=O)Nc2ccccc2C(=O)OC)cc1,-8,11,-8,-2,2
CSc1nc2nc3c(c(=O)n2[nH]1)CCCC3,-7,10,-10,-2,2
Cc1ccc(OC(C)c2nnc(N)s2)cc1Cl (centres undefined),92*,13,-15,97*,-97
O=C(Cn1c(NCCO)nc2ccccc21)c1ccc(Cl)cc1,-8,1,0,-1,1
CCCC(=O)N1CCN(c2ccc([N+](=O)[O-])c(NC(C)c3ccccc3)c2)CC1 (centres undefined),-32,2,-2,1,-1
CN1CCN(c2ccc([N+](=O)[O-])cc2/C=N/NC(=O)c2ccc(F)cc2)CC1,12,6,-4,30*,-30
COc1ccccc1-n1cnnc1SCC(=O)c1ccc[nH]1,-18,4,-2,-13,13
CCC(COC(=O)Nc1cccc(C)c1C)NC(=O)OCC(C)C (centres undefined),3,-5,4,31*,-31
CCCC(c1nnnn1CCOC)N1CCN(C(=O)c2ccco2)CC1 (centres undefined),x,8,-7,x,x
CCOC(=O)CSc1snnc1-c1ccccc1,2,5,-2,-9,9
CS(=O)(=O)c1nc(-c2ccc(Br)cc2)cc(-c2ccccc2)c1C#N,26,-10,10,-77,77*
Cc1ccc(Nc2cc(C)nn2-c2nc(C)cc(=O)[nH]2)cc1,14,x,x,78*,-78
COc1ccccc1NC=C1C(=O)OC(C)(C)OC1=O,-1,x,x,91*,-91
CCC1(CC)C(=O)C(C)(C)C(=O)OC1c1cccs1 (centres undefined),-50,-2,5,-11,11
CC1(C)CC(=O)C2=C(C1)N(Cc1ccccc1)C(=O)C2(O)C(F)(F)F (centres undefined),1,11,-7,4,-4
COc1cc(C2C3=C(CC(C)(C)CC3=O)N(C)C(=O)N2C)cc(OC)c1OC (centres undefined),-1,-3,4,5,-5
Cc1cc(Cl)ccc1Oc1nc(-c2ccc(F)cc2)ccc1C#N,-8,12,-10,-15,15
COc1ccc(-n2c(C)cc(C(=O)NC3CCCCC3)c2C)cc1,28,-14,16,-8,8
Cc1ccc(Cn2ccc(=O)c(OCc3c(Cl)cccc3Cl)c2C)cc1,-15,-17,16,-6,7
C=CCn1c2ccccc2c2nnc(SCC(=O)Nc3c(C)n(C)n(-c4ccccc4)c3=O)nc21,-24,-12,11,-9,9
Nc1ccccc1-c1nnn(CC(=O)N2CCCc3ccccc32)n1,5,5,-7,4,-4
CCNc1nc(NC(C)C)nc(Nn2cnnc2)n1,90*,-11,9,96*,-96
O=C(/C=C/c1ccccc1Cl)NCc1ccccc1,9,-40,39,5,-5
CCN1C(=O)/C(=C/N(C(C)=O)c2ccccc2)N(c2ccccc2)C1=S,-29,4,-4,43*,-43
